# The list is not random: actives were taken first. Their share in the collection is about 4.2%.
# VDR inh = blocks the human vitamin D receptor. P11473. VDR-SRC2-3 peptide fluorescence polarization, 2 h. Potency, µM, for the others: max response, negative = inhibition, usual class: inhibitors. actives 0.93% (n = 400,000). AID 504847
#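 Signal is fluorescence polarization, reporting how far test compounds block the interaction of VDR with the SRC2-3 coregulator peptide after a 2 h room-temperature incubation.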
# ALOX12 inh = blocks human arachidonate 12S-lipoxygenase; P18054; purified 12hLO, xylenol orange hydroperoxide absorbance; Potency, µM (series often up to 108 µM), inactives show top-dose activity change, negative = inhibition, most hits filed as inhibitors; actives 1.1% (n = 580,000)
#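 Hydroperoxide product was detected by ferrous iron/xylenol orange as the 573 to 405 nm absorbance ratio. Arachidonic acid at 40 uM (final) was turned over for 30 min at room temperature by 150 nM human 12hLO, pH 7.0 Hepes buffer, after 15 min compound preincubation.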
# Sfp inh = Sfp phosphopantetheinyl transferase inhibition. Potency, µM, inactives show largest response in the series, negative = inhibition, most hits filed as inhibitors. actives 3.5% (n = 310,000). AID 1490. Q9F4F7. Biochemical Sfp PPTase activity, qHTS;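 also: the enzyme is Sfp with the accession as filed and its product quenches rhodamine fluorescence; 0% = enzyme reaction without inhibitor and -100% = no enzyme wells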
#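 Step 1, compound plus 15 nM Sfp-PPTase, 15 min, room temperature. Step 2, add rhodamine-CoA (5 uM) and BHQ-2-YbbR (12.5 uM). Step 3, read 525/598 nm fluorescence at 0 and 30 min.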
# PLK1 PBD inh = inhibitors of human PLK1 polo-box domain binding. P53350. Plk1 PBD binding of FITC phosphopeptide, fluorescence polarization. Potency, µM, without a hit: max response, negative = inhibition, most hits filed as inhibitors. actives 2.8% (n = 360,000); also: series mostly up to about 57 µM; nearly all actives have a fitted effect of over 65% in size
# Target sequence (P53350 whole entry, looked up, the tested form may be a part): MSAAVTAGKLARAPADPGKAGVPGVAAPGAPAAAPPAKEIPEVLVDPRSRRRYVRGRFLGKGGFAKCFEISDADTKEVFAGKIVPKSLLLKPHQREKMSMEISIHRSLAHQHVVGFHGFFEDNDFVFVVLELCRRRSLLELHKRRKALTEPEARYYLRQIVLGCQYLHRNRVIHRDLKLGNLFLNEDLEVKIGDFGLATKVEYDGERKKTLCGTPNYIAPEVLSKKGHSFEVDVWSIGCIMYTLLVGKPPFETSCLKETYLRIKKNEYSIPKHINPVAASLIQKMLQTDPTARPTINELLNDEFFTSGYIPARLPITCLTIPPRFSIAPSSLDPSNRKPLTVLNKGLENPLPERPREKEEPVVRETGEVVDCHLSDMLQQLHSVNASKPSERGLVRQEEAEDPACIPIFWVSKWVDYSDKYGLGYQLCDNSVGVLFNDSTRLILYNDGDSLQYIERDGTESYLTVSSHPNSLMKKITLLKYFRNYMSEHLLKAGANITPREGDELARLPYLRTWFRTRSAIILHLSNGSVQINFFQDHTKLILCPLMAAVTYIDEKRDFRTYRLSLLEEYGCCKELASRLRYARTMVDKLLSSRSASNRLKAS
# Active calls of the source: *; ? = inconclusive; . = no result given; ! = not active in a repeat; [ ] = dose if it differs, or a comment. Calls follow the shape of the dose curve; as a rule, active = well fitted curve in the direction sought with a large enough effect; inconclusive = small, poorly fitted or top-dose-only effect, or another doubt; inactive = no such curve, though single readings can be large; an effect the other way counts as inactive or inconclusive. Unless noted, % is scaled to controls: 0 for no effect and ±100 for the full control effect; potency is read from the fitted curve at half-maximal effect.
SMILES,VDR inh,ALOX12 inh,Sfp inh,PLK1 PBD inh
O=C1C(Cl)=C(N2CCOCC2)C(=O)N1c1cccc(Cl)c1,25µM*,-29%,-5%,-27%
O=C(c1ccc2ncsc2c1)N1CCN(c2ccccc2Cl)CC1,24%,-2%,15%,?
Cc1nn(-c2ccc(C(F)(F)F)cc2)c(C)c1[C@@H]1C=C[C@@H](NC(=O)NC(C)C)C1,.,11µM*,.,.
CCc1c(C(=O)N2CCc3c(c(C(=O)O)nn3CC3CC3)C2)csc1C,.,35µM*,.,.
Cc1cc(C)cc(NC(=O)c2nn(CC(C)C)c(=O)c3ccccc23)c1,.,2%,.,.
Cc1ccc2c(CC(=O)N(CC3CCCO3)c3c(N)n(Cc4ccccc4)c(=O)[nH]c3=O)coc2c1 (configuration not stated),-7%,-20%,.,-5%
COc1ccc(OCC(=O)Nc2ccc(-c3nc4ccccc4o3)cc2)cc1,.,10%,.,.
CC(=O)c1cccc(NCC(=O)c2ccc(C)c([N+](=O)[O-])c2)c1,?,?,18µM*,?
COCCn1c(NC(=S)NC(=O)C2CC2)cc(=O)[nH]c1=O,?,?,22µM*,?
CCOC(=O)c1c(C)nc(C)c(C(=O)OCC)c1-c1ccccc1,-5%,38%,45µM*,-6%
CC(C)CC(NC(N)=O)C(=O)N1CCN(S(=O)(=O)c2ccc(C(C)C)cc2)CC1 (configuration not stated),.,24%,.,.
O=C(N/N=C/C(Cl)=C/c1ccccc1)c1ccco1,-19%,-4%,-15%,?
CCc1ccc2[nH]c(=O)c(CN(CC3CCCO3)C(=S)NCc3ccco3)cc2c1 (configuration not stated),?,12%,3.5µM*,-10%
CC(=O)c1ccc(CC(=O)O)s1,.,-70%,.,.
CCc1c(C)[nH]c2c1C(=O)[C@H](CN1CCOCC1)CC2,-5%,.,?,.
O=C(C1CCCC1)N1CCN(S(=O)(=O)c2ccc(Cl)cc2)CC1,-9%,?,12%,0%
Cc1ccc2cc(CN(C(=O)c3ccco3)c3ccccc3C)c(=O)[nH]c2c1,-15%,336%,50µM*,-23%
CN(C)CC(C)(C)CNS(=O)(=O)c1ccc(Cl)c(Cl)c1,-23%,-7%,3%,19µM*!
COC(=O)/C=C\c1cc(O)ccc1O,?,?,50µM*,.
COc1ccc(-c2cn3cc(C)ccc3n2)cc1F,?,-27%,10%,9.5µM*
O=C(N/N=C\c1ccccc1O)c1ccccc1O,-1%,0%,-3%,.
CCOC(=O)C1CCCN(C(=O)c2ccc(S(=O)(=O)N3CCOCC3)cc2)C1 (configuration not stated),5%,58%,.,-8%
O=C1Cc2cc(NS(=O)(=O)c3ccc([N+](=O)[O-])cc3)cc3c2N1CCC3,-5%,?,.,-13%
COCCNC(=O)Cn1nc(C)c2sc(-c3ccccc3)nc2c1=O,.,22%,.,.
CCC(=O)OC1(C)C(=O)C=C2C=C(CCCNC(=O)OC(C)(C)C)OC=C2C1=O (configuration not stated),3%,.,-4%,.
SMILES,VDR inh,ALOX12 inh,Sfp inh,PLK1 PBD inh
Cc1ccc(C2=N/C(=C\N3CCCCC3)C(=O)O2)cc1,-16%,0%,50µM*,-2%
CCN(CC)CCN(C(=O)c1ccc2c(c1)OCCO2)c1nc2c(Cl)cccc2s1,-9%,35µM*,?,-5%
COc1ccccc1COn1c(=O)c(-c2ccco2)[n+]([O-])c2ccccc21,-1%,-14%,50µM*,?
COc1cc(/C=C2\S/C(=N/S(=O)(=O)c3ccccc3)NC2=O)c([N+](=O)[O-])cc1OC,?,-21%,?,?
COc1cc(NC(=S)Nc2ccccn2)cc(OC)c1,1%,32µM*,-15%,-1%
COc1cc(CNc2ccc(O)cc2)cc(Br)c1OCc1ccccc1F,35µM*,.,28µM*,-2%
CCOC(=O)c1nc(S(C)(=O)=O)ncc1N1CCOCC1,2%,-6%,11%,-2%
O=C(O)c1cccc(NC(=S)N/N=C/c2cccc(O)c2)c1,-1%,?,-5%,-14%
COc1ccc(C(C)C)cc1C1c2nc[nH]c2CCN1Cc1nc[nH]c1C (configuration not stated),.,111%,.,.
CC(=O)N1CCN=C1SCc1ccc(C)cc1,-5%,5%,12%,-6%
CCCCOc1ccc(C(=O)NNC(=O)C2C3C=CC(C3)C2C(=O)O)cc1 (configuration not stated),-2%,-12%,45µM*,-9%
Cc1cc(C)c2c(=O)n(CC(=O)Nc3ccccc3Cl)c(=O)n(C)c2n1,.,-18%,.,.

# Source: PubChem (National Center for Advancing Translational Sciences (NCATS))
